Screening data deposited in PubChem by Broad Institute.
PvdQ inh: blocks Pseudomonas aeruginosa PvdQ acylase activity; purified PvdQ acylase, fluorescence plate reader; inhibition, % at 10 µM; 340,000 compounds, 0.063% hits; in the data active means inhibition above about 30%, passing the limit was not always enough; inconclusive means no clear call, values can overlap the other calls;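 further: 0% = vehicle neutral wells and 100% = reference inhibitor wells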
PGC1a acetyl inh: PGC1a acetylation modulation, inhibitor mode. U2OS PGC1a acetylation, AlphaScreen anti-acetyl-lysine; with virally co-expressed GCN5 acetyltransferase. AID 651687. 350,000 compounds, 0.17% hits. inhibition, % at 15.6 µM;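 active means every replicate shows inhibition of at least 40%; inconclusive means mean inhibition at least 40% but some replicate below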;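 further: 0% = neutral control wells and 100% = positive control wells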
Statin myotox sup: protects C2C12 myotubes from simvastatin toxicity; ATP luminescence, 48 h; scaled: DMSO 0, geranylgeraniol control 100; rescue of ATP level, % at 7.49 µM; 330,000 compounds, 0.78% hits;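 active means mean ATP rescue above about 67%, or every replicate alone reaching that limit, limit read from the data, passing the limit was not always enough; inconclusive means no clear call, values can overlap the other calls; inactive means mean under the limit and some replicate under it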;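 further: myotubes were challenged with 10 µM simvastatin during compound exposure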
DENV2 CPE rescue: DENV2-induced cell death inhibition; DENV2-infected cells, cytopathic effect rescue, plate reader; 350,000 compounds, 1.7% hits; CPE inhibition, % at 9.99 µM; in the data active means CPE inhibition above about 20%, passing the limit was not always enough; inconclusive means no clear call, values can overlap the other calls; tested in BHK-21 cells;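 further: 0% = median of neutral control wells and 100% = median of positive control wells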
miR122 inh: miR-122 inhibition in Huh7 cells; Huh7 miR-122 Renilla luciferase sensor, 48 h; neutral wells = 0, positive control = 100; activation (reporter increase), % at 12.5 µM; 340,000 compounds, 0.3% hits;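 active means mean replicate activation score at least 90 and every replicate individually at or above 90; inconclusive means only one of the two criteria met; inactive means neither criterion met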;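 further: higher luciferase means less miR-122 activity so hits act as miR-122 inhibitors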
* marks the source's active call; other numbers are inactive results; ? = inconclusive; · = not tested or not shown; + = active, no number; ! = not confirmed by another sample; [ ] = dose if it differs, or a comment. A selection: hits, their analogues and other compounds. The true share with any hit is near 2.2%.

SMILES	PvdQ inh	PGC1a acetyl inh	Statin myotox sup	DENV2 CPE rescue	miR122 inh
CC(C)n1cnnc1SCC(=O)Nc1cccnc1Cl	7	3	24	68*	6
COc1ccc(S(=O)(=O)Nc2ccc3c(c2)C(=O)N([C@H](C)CO)C[C@@H](C)[C@H](CN(C)S(=O)(=O)c2ccccc2)OCCCC[C@@H](C)O3)cc1	·	-6	·	0	·
CO[C@@H](CN(C)S(=O)(=O)c1cn(C)cn1)[C@@H](C)CN(C(=O)Nc1ccc(F)cc1)[C@@H](C)CO	·	10	-2	23*	·
CN(C)C(=O)C[C@H]1CC[C@H](NC(=O)c2ccc(F)cc2)[C@@H](CO)O1	·	-6	3	1	-9[16.7 µM]
COc1cccc(-c2ccc3c(c2)[C@@H]2[C@@H](CCN2C(=O)Nc2ccccc2OC)[C@@H](CO)N3C)c1	·	11	20	29*	-6[16.7 µM]
C[C@@H]1CN([C@H](C)CO)C(=O)c2cccc(NC(=O)c3ccncc3)c2O[C@@H]1CN(C)S(=O)(=O)c1cccs1	·	-4	-5	26*	-22[16.7 µM]
Cc1ccccc1C(=O)Nc1ccc(Br)c(C)n1	12	3	-10	·	128*
C[C@H]1CN([C@@H](C)CO)C(=O)Cc2cc(NC(=O)C3CC3)ccc2O[C@@H]1CN(C)C(=O)Nc1ccc2c(c1)OCO2	·	-1	-2	-10	2[16.7 µM]
Cc1ccc(C2=NOC3(CC(=O)N(c4ccccc4)C3=O)C2)cc1 (centres undefined)	-12	4	76*	7	1
Cc1ccc(CN2CCN(CCCc3ccccc3)CC2CCO)cc1 (centres undefined)	-3	-5	6	2	0
C[C@H](CO)N1C[C@H](C)[C@@H](CN(C)C(=O)Nc2ccc(C(F)(F)F)cc2)Oc2ncc(C#C[C@@H](C)O)cc2C1=O	·	5	1	-1	·
O=C(OCc1nc2ccccc2s1)c1ccco1	46*	4	5	2	-3
COc1ccc(NC(=O)Nc2ccc3c(c2)CC(=O)N([C@H](C)CO)C[C@H](C)[C@@H](CN(C)Cc2ccc4c(c2)OCO4)O3)cc1	·	-8	26	8	0[16.7 µM]
COC(=O)c1ccc(Sc2ccccn2)c([N+](=O)[O-])c1	-5	·	·	88*	·
Cc1csc(NC(=O)CSc2nnc(CCNC(=O)c3cccs3)n2C)n1	0	-6	98*	·	-4
COc1cccc(CC(NC(C)=O)C(=O)NC2CCN(c3nc(C)cc(C)c3C#N)CC2)c1 (centres undefined)	-5	-3	118*	·	-2
CCc1cccc(-n2c(C)cc(O)cc2=O)c1	·	·	·	61*	·
CN1c2ccc(Br)cc2[C@@H]2[C@@H](CCN2C(=O)C2CCC2)[C@H]1CO	·	9	·	-8	·
O=C(C[C@H]1CC[C@H]2[C@@H](COC[C@@H](O)CN2C(=O)c2cccnc2)O1)NCc1ccc(-c2ccccc2)cc1	·	2	10	-2	-1[16.7 µM]
S=C(NCc1ccncc1)Nc1cc(Cl)cc(Cl)c1	5	3	7	-2	103*
C[C@@H]1CN([C@H](C)CO)S(=O)(=O)c2ccc(-c3ccc(C#N)cc3)cc2O[C@@H]1CN(C)CC1CC1	·	9	-2	4	2[16.7 µM]
C[C@H]1CN([C@@H](C)CO)C(=O)CCCn2nncc2CO[C@H]1CN(C)CC1CCCCC1	·	2	-2	3	5[16.7 µM]
CO[C@@H]1CN(C)C(=O)c2ccc(NC(C)=O)cc2OC[C@@H](C)N(CC2CCCCC2)C[C@@H]1C	·	5	-3	0	·
COc1cccc(COC(=O)CSCC(=O)Nc2ccc(C)cc2)c1OC	·	-6	0	72*	-1
C[C@H](CO)N1C[C@H](C)[C@@H](CN(C)S(=O)(=O)c2ccc(Cl)cc2)Oc2c(NC(=O)C3CCCCC3)cccc2C1=O	·	5	143*	?	27[16.7 µM]
SMILES	PvdQ inh	PGC1a acetyl inh	Statin myotox sup	DENV2 CPE rescue	miR122 inh
O=C(CN1CCN(c2ccccn2)CC1)NC1CCCC1	-4	-7	-1	·	4
COc1ccc(CN(C)C[C@H]2Oc3ccc(NS(=O)(=O)c4cccs4)cc3C(=O)N([C@@H](C)CO)C[C@H]2C)cc1	·	5	63	16	-4[16.7 µM]
O=C1NC[C@H](c2ccccc2)OC(=O)[C@@H](Cc2ccc(F)cc2)CC/C=C/C[C@@H]1CC(=O)N(CCO)Cc1ccccc1	-13	1	-18	47*	-3
FC(F)(F)c1cnc(Oc2ccccc2-c2nnco2)c(Cl)c1	-9	·	6	·	·
O=C(NCC1CCCO1)c1ccccc1OCc1ccc(F)cc1 (centres undefined)	-15	2	15	9	2
CC(C)NC(=O)Nc1cccc2c1O[C@H](CN(C)Cc1ccc(-c3ccccc3)cc1)[C@H](C)CN([C@@H](C)CO)C2=O	·	·	3	4	-3[16.7 µM]
COc1ccc(C(=O)NC(C(=O)NCc2ccccn2)C(C)C)cc1 (centres undefined)	5	5	136*	·	-7
COC(=O)C1=C(C)N=C2SC(C)C(=O)N2C1c1cccs1 (centres undefined)	-15	1	121*	·	5
C[C@@H]1CN([C@H](C)CO)S(=O)(=O)c2ccc(C3=CCCC3)cc2O[C@@H]1CN(C)C(=O)CN(C)C	·	-1	-6	3	0[16.7 µM]
COC(CN(C(=O)CCl)C(C(=O)NC1CCCCC1)c1ccc(Cl)cc1)OC (centres undefined)	9	19	71*	-1	3
O=C(c1ccccc1)N1CC2(C1)[C@@H](c1ccccc1)[C@@H](CO)N2Cc1ccccn1	·	3	·	21*	·
CCCC(=O)N1CCC2(CC1)CN(S(C)(=O)=O)[C@H](CO)c1c2c2ccc(OC)cc2n1C	·	4	·	59*	·
O=C(NCc1ccccc1)C(c1ccc(C(F)(F)F)cc1)n1c(=O)c(-c2cc3ccccc3[nH]2)nc2ccccc21 (centres undefined)	·	·	·	38*	·
C[C@@H]1CN([C@@H](C)CO)C(=O)c2cc(-c3ccc(F)cc3)cnc2O[C@@H]1CN(C)Cc1ccccn1	·	-9	-2	-7	7[16.7 µM]
CN(C)C(=O)c1cccc(-c2ccc(C3[C@@H]4CN(C(=O)c5ccccn5)C[C@H]3N4)cc2)c1 (some centres undefined)	·	5	·	-1	·
C[C@H]1CCCCO[C@H](CN(C)Cc2ccc3c(c2)OCO3)[C@@H](C)CN([C@@H](C)CO)C(=O)c2cc(NS(=O)(=O)c3cccs3)ccc2O1	·	3	·	41*!	9[16.7 µM]
C[C@H](CO)N1C[C@H](C)[C@H](CN(C)S(=O)(=O)c2ccccc2)OCCCC[C@H](C)Oc2ccc(NS(=O)(=O)c3cn(C)cn3)cc2C1=O	·	9	·	-4	0[16.7 µM]
C[C@@H]1CN([C@@H](C)CO)C(=O)Cc2cc(NS(=O)(=O)c3ccc(Cl)cc3)ccc2O[C@H]1CN(C)C(=O)Nc1ccccc1	·	-5	-8	6	5[16.7 µM]
